# The campaign covered roughly 300,000 compounds. About 37,000 (12%) were called active. Rule as the data show it: active = max response mostly above about 13% (no sharp cut-off); inactive = mostly below about 14%. This excerpt belongs to a sample that is enriched for actives.
# Test: Cycloheximide Counterscreen for Small Molecule Inhibitors of Shiga Toxin; also: read at 38.3 µM for the half of the compounds with a filed dose; 0% is about no effect
# Details: cell reporter, cycloheximide protein synthesis inhibition counterscreen; hits give high values
row,Compound,max response
1,Cc1cccc(C)c1-n1c(C)cc(/C=C2\C(=O)NN(c3ccccc3)C2=O)c1C,-1.17% (inactive)
2,CCOc1cc(/C=C/c2nc3ccccc3c(=O)[nH]2)cc(Br)c1OC,2.32% (inactive)
3,COc1ccc2[nH]c(=O)c(C3c4cc(OC)c(OC)cc4CCN3C(=O)c3ccco3)cc2c1 (centres undefined),-3.91% (inactive)
4,CCCOc1ccc(N/C=C/C(=O)C(C)(C)C)cc1,33% (active)
5,COc1ccc(CCNC(=O)CS(=O)(=O)Cc2nc(-c3ccc(C)cc3)oc2C)cc1OC,-4.16% (inactive)
6,Cc1cccc(CN2CCC(CNC(=O)Nc3ccc(F)c(Cl)c3)CC2)c1,0.642% (inactive)
7,COc1ccc(-c2nn(-c3ccccc3)cc2/C=N/Nc2ccccn2)cc1OC,14.8% (active)
8,O=C(c1ccccc1)N1CCN(C(=O)c2cc3nc(-c4ccccc4)cc(C(F)(F)F)n3n2)CC1,-1.97% (inactive)
9,CCOC(=O)c1ccc(NC(=O)c2ccc(NC(=O)C3CCCO3)cc2)cc1 (centres undefined),13.9% (inactive)
10,O=C(Nc1ccc(F)c([N+](=O)[O-])c1)C1CC(=O)N(Cc2ccccc2)C1 (centres undefined),-3.3% (inactive)
11,Cc1cccc(C)c1NC(=S)N1CCCCCC1,-7.53% (inactive)
12,COc1ccc(CCNC(=O)CSc2nnc(CNC(=O)c3cccs3)o2)cc1OC,-3.82% (inactive)
13,COc1ccc(C(=O)NC2CC2)cc1OC1CCN(Cc2ccc(SC)cc2)CC1,10.6% (inactive)
14,O=C(NCC1CCCO1)c1ccccc1-c1nc(-c2ccccc2Cl)no1 (centres undefined),27.4% (active)
15,COc1ccccc1OCCOc1ccc(/C=C2\C(=N)N3N=C(C)SC3=NC2=O)cc1,-1.22% (inactive)
16,COC(=O)C1(C)NC(c2ccc(F)cc2)C2C(=O)N(c3ccccc3)C(=O)C21 (centres undefined),-1.89% (inactive)
17,CS(=O)(=O)C1=NN2C(=N)/C(=C\c3ccc(OCCOc4ccccc4)cc3)C(=O)N=C2S1,8.57% (inactive)
18,COc1ccc(-c2ccc(OC(=O)NC3CCS(=O)(=O)C3)cc2)cc1 (centres undefined),28.5% (active)
19,COc1cccc(NC(=O)c2ccc(S(=O)(=O)N(C)C)cc2)c1,9.95% (inactive)
20,CCn1c(SCC(=O)N/N=C/c2ccncc2)nc2ccccc21,-1.38% (inactive)

row,Compound,max response
1,CC(C)OCCCNc1ncnc2c1[nH]c1ccc(F)cc12,39% (active)
2,Cc1ccc(N=Cc2c(O)n(-c3nccs3)c(=O)c3ccccc23)c(C)c1,0.787% (inactive)
3,COc1cccc(Cn2cc(/C=N/NC(=O)c3cc(O)cc(O)c3)c3ccccc32)c1,7.8% (inactive)
4,CCCN1CCn2c3c(c4cc(Br)ccc42)CCCC31 (centres undefined),25.3% (active)
5,COCCNC(=O)CCCN1C(=O)c2ccccc2Sc2ncccc21,5.87% (inactive)
6,CCC(=O)c1ccc(OC(=O)/C=C/c2cc(OC)c(OC)c(OC)c2)cc1,-6.8% (inactive)
7,O=C(N/N=C/c1ccco1)c1ccc(NC(=O)C2CC2)cc1,2.6% (inactive)
8,CN(C(=O)CSc1nnnn1-c1ccccc1)C1CCCCC1,17.1% (active)
9,COc1ccc2c3c(c(=O)oc2c1)C1O[C@](CCCCN2C(=O)c4ccccc4C2=O)(Cc2c1ccc1ccccc21)O3,-1.56% (inactive)
10,CCOC(=O)c1c(-c2ccc(-c3ccccc3)cc2)csc1NC(=O)CCC(=O)O,-2.27% (inactive)
11,Cc1cccc(N2C(=O)CC(SC(N)=Nc3ccccc3)C2=O)c1 (centres undefined),6.82% (inactive)
12,N#Cc1c(NC(=O)CCCl)sc2c1CCCCC2,21.9% (active)
13,Cc1nc2nc(CSc3nc4ccccc4s3)cc(=O)n2[nH]1,-7.38% (inactive)
14,CCCc1cc(=S)n2c([nH]c3ccccc32)c1C#N,9.34% (inactive)
15,COc1ccc(C(=O)C2CCCN(S(=O)(=O)c3cccc(C)c3)C2)c(C)c1 (centres undefined),1.12% (inactive)
16,Cc1sc(NC(=O)C2C3CCC(O3)C2C(=O)O)c(C(=O)OC(C)C)c1-c1ccc(Cl)cc1 (centres undefined),-2.64% (inactive)
17,Cc1cc(C)cc(NC(=O)N2CCCCCCC2)c1,-5.05% (inactive)
18,Cc1c(CN2CCC(n3nccc3NC(=O)CCc3ccccc3)CC2)cnn1C,0.463% (inactive)
19,CCOc1ccc2c(c1)C(c1ccc(C)cc1)=NNC(c1ccc(C)cc1)=N2,54.8% (active)
20,O=C(C1=C[C@H](c2coc3ccccc3c2=O)C[C@H](OCc2ccc(CO)cc2)O1)N1CCN(Cc2ccccc2)CC1,1.24% (inactive)

row,Compound,max response
1,CN(C)/C(CN1CCCCC1)=C1\N=C(c2ccccc2)OC1=O,-3.11% (inactive)
2,OC(COc1ccc(F)cc1Cl)CN1CCc2ccccc2C1 (centres undefined),-2.68% (inactive)
3,Cc1ccc(CNS(=O)(=O)c2ccc3c(c2)N(C)CCO3)cc1,13.9% (inactive)
4,CC[C@H](C)[C@H](NC(=O)[C@H](CCCNC(=N)N)NC(=O)[C@H](CCCNC(=N)N)NC(=O)[C@H](CC(C)C)NC(=O)[C@H](Cc1ccccc1)NC(=O)CNC(=O)CNC(=O)[C@@H](N)Cc1ccc(O)cc1)C(=O)N[C@@H](CCCNC(=N)N)C(=O)N1CCC[C@H]1C(=O)N[C@@H](CCCCN)C(=O)N[C@@H](CC(C)C)C(=O)N[C@@H](CCCCN)C(=O)N[C@@H](Cc1c[nH]c2ccccc12)C(=O)N[C@@H](CC(=O)O)C(=O)N[C@@H](CC(N)=O)C(=O)N[C@@H](CCC(N)=O)C(=O)O,-3.93% (inactive)
5,CCCOc1ccccc1-c1nc(SCCC(=O)O)n[nH]1,-3.17% (inactive)
6,CCOC(=O)N1CCN(C(=O)c2cn(C)c3ccc(S(=O)(=O)N(CC)CC)cc3c2=O)CC1,-2.19% (inactive)
7,O=C(CN1CCN(c2ccc(O)cc2)CC1)NC1CCCc2ccccc21 (centres undefined),-4.39% (inactive)
8,O=C(COC(=O)c1ccc(F)cc1)NCCCc1ccccc1,-9.6% (inactive)
9,COc1ccc(S(=O)(=O)NC(C)c2ccccc2)cc1C(=O)N1CCCCC1 (centres undefined),8.07% (inactive)
10,CC1CN(S(=O)(=O)c2ccc(C(=O)Nc3sccc3C(N)=O)cc2)CC(C)O1 (centres undefined),-0.296% (inactive)
11,Cc1ccc(-c2nnc(-n3nnc4ccccc43)c3ccccc23)cc1,9.11% (inactive)
12,CCOc1ccc(C2C(C#N)=C(N)N(N(C)C)C3=C2C(=O)CCC3)cc1 (centres undefined),0.68% (inactive)
13,CCCOC(=O)c1[nH]c2c(c1C)C(=O)CC(c1cc(OC)c(OC)c(OC)c1)C2 (centres undefined),3.17% (inactive)
14,Cc1ccc2occ(/C=N/NC(=O)c3ccccc3C)c(=O)c2c1,9.31% (inactive)
15,O=C(CCCn1c(SCC(=O)c2ccc(F)cc2)nc2ccccc2c1=O)NCc1ccco1,-0.158% (inactive)
16,CCCCCCCC(=O)NC(Nc1ccccc1OC)C(Cl)(Cl)Cl (centres undefined),1.89% (inactive)
17,CCOC(=O)c1c(C(C#N)C#N)cc(C)nc1C,1.41% (inactive)
18,Cc1ccc(F)c(NC(=O)CCc2ccccc2)c1,33% (active)
19,CC(=O)Nc1ccc(/C=C/C(=O)c2ccccc2)cc1,30.5% (active)

# Reference: PubChem BioAssay AID2314 (National Center for Advancing Translational Sciences (NCATS), 2010)
